Rows were chosen to be rich in hits. Some 18% of all compounds tested hit in one or more screens of this group.
IL-1B inflam inh – qHTS for Inhibitors of Inflammasome Signaling: IL-1-beta AlphaLISA Primary Screen | THP-1 LPS/ATP IL-1B secretion, AlphaLISA, 16 h; stronger effect = lower value | 360,000 tested, 4.7% active | AID 743279, 2014 | activity change, % at 57.5 µM; in the data active = activity change below about -50%; inconclusive = mostly about -30% to -49%
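THP-1 cells pretreated 1 hr with compounds (up to 57.5 uM final), then stimulated with LPS (250 ng/mL final) plus ATP (1.25 mM final); secreted IL-1B measured by AlphaLISA after 16 hr, decreased signal indicating inhibition.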
VP16 counter – VP16 counterscreen qHTS for inhibitors of ROR gamma transcriptional activity. Drosophila S2 Gal4-VP16 UAS-luciferase, luminescence, 20 h. Potency, µM (highest dose often 53.6 µM), without a hit: top-dose activity, negative = inhibition, hits mostly inhibitors. 310,000 tested, 3.5% active. AID 2546, 2010;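 note: Gal4-VP16 expression switched on by copper sulfate through the metallothionein promoter; potency is the fitted concentration of half-maximal effect; nearly all actives have a fitted effect of over 50% in size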
RORgamma inh – qHTS for inhibitors of ROR gamma transcriptional activity; Nuclear receptor ROR-gamma (Mus musculus), P51450; Drosophila S2 Gal4-RORgamma UAS-luciferase reporter, 20 h; Potency, µM (highest dose often 53.6 µM), for inactives: top-dose activity change, negative = inhibition, most hits filed as inhibitors; 310,000 tested, 5.4% active; AID 2551, 2010; note: potency is the fitted concentration of half-maximal effect; nearly all actives have a fitted effect of over 60% in size
Target sequence (P51450 whole entry, looked up, the tested form may be a part): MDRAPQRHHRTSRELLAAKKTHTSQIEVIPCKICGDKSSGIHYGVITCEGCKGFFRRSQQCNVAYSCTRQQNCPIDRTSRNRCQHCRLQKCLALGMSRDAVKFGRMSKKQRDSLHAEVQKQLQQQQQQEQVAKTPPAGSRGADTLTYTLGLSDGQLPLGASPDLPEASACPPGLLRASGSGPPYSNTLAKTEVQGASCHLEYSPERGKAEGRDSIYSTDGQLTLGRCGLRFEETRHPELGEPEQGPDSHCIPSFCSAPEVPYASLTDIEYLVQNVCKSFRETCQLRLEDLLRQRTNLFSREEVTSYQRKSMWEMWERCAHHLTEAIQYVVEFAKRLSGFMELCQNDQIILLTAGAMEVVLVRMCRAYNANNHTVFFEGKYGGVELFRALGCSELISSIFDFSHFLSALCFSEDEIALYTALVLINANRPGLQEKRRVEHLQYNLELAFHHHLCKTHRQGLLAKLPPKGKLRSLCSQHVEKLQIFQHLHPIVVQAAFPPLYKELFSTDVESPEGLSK
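Stably transfected Drosophila Schneider cells are the test system, with ROR gamma fused to Gal4 and luciferase under UAS control; luminescence is read after 20 hr of 700 uM copper sulfate induction at ambient temperature.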
LDHA block – qHTS assay for inhibitors of human lactate dehydrogenase; purified LDHA, NADH/diaphorase-resazurin fluorescence; stronger effect = lower value; AID 1347041, 2019; 480,000 tested, 0.15% active; activity change, % (values are at about 110 or 230 µM); L-lactate dehydrogenase A chain (Homo sapiens), P00338; in the data active = activity change below about -30%; inconclusive = mostly about -25% to -30%;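 note: plate controls were DMSO wells for no effect and wells without enzyme for full effect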
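Human LDH5 at 2 nM final in Tris HCl pH 7.4 with 0.06 mM NADH and 0.2 mM pyruvate, reacted 5 minutes at room temperature. Remaining NADH coupled via diaphorase/resazurin; resorufin fluorescence read at 0 and 20 minutes, normalized to enzyme-free and DMSO wells.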
DT40 TDP1 CPT – qHTS for Inhibitors of human tyrosyl-DNA phosphodiesterase 1 (TDP1): qHTS in cells in presence of CPT | chicken DT40 Tdp1-/-;hTDP1 cells + 20 nM CPT, ATP luminescence, 48 h | Potency, µM (titrated, usually from 46.2 µM), for inactives: at the top dose activity change, negative = growth inhibition, most hits filed as inhibitors | 420,000 tested, 12% active | AID 686979, 2013; note: potency is the fitted concentration of half-maximal effect; nearly all actives have a fitted effect of over 55% in size
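Chicken DT40 Tdp1-/- cells stably complemented with human TDP1 were seeded at 400 cells/well in medium containing 20 nM camptothecin, exposed to pin-transferred compounds, and grown at 37 °C for at least 48 hr. Viability was read as ATP luminescence.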
TDP1 cell noCPT – qHTS for Inhibitors of human tyrosyl-DNA phosphodiesterase 1 (TDP1): qHTS in cells in absence of CPT | DT40 Tdp1-/- hTDP1 cells, no CPT, ATP luminescence, 48 h | Potency, µM (highest dose often 46.2 µM), without a hit: at the highest dose activity change, negative = growth inhibition, actives largely listed as inhibitors | 420,000 tested, 15% active | AID 686978, 2013; note: potency is the fitted concentration of half-maximal effect; nearly all actives have a fitted effect of over 55% in size
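Chicken DT40 Tdp1-/- cells stably complemented with human TDP1 were seeded at 400 cells/well with DMSO in place of 20 nM camptothecin. After compound pinning, cells grew at least 48 hr at 37 °C; viability read by CellTiter-Glo luminescence.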
Starred values were filed as active, the others as inactive; [ ] = another dose, or the depositor's remark. Unless noted, calls come from the whole dose curve; as a rule, active = well fitted curve in the direction sought with a large enough effect; inconclusive = small, poorly fitted or top-dose-only effect, or another doubt; inactive = no such curve, though single readings can be large; an effect the other way counts as inactive or inconclusive. Unless noted, % is set by controls: 0 for no effect and ±100 for the full control effect.

For Cc1ccc(Cl)cc1NC(=O)CCn1cnc2c1c(=O)n(C)c(=O)n2C the results were LDHA block -5.
Screening O=C(NC(c1ccccc1)C1CC1)c1cc(Cl)nc(Cl)c1 (stereo not drawn) returned LDHA block 6.
`O=C(O)c1nnn(-c2ccccc2)c1C(F)(F)F` gave LDHA block 0.
Screening O=C(Nc1c(C(=O)N2CCN(c3ccccc3)CC2)oc2ccccc12)c1ccc(Br)o1 returned LDHA block 2, DT40 TDP1 CPT 23µM* and TDP1 cell noCPT 21µM*.
For Cc1ccn2c(=O)c(C(=O)NC3CCCCC3C)c(O)nc2c1 (stereo not drawn) the results were IL-1B inflam inh 18, LDHA block 0, DT40 TDP1 CPT 16µM* and TDP1 cell noCPT inconclusive.
O=C(NNc1nc2cc3c(cc2s1)OCO3)c1ccccc1 was read as IL-1B inflam inh -17, VP16 counter inconclusive, RORgamma inh 5µM*, LDHA block 1, DT40 TDP1 CPT -10% and TDP1 cell noCPT inconclusive.
Screening NCc1cccc(NC(=O)c2ccncc2)c1 returned LDHA block -20.
For Cc1cc(C)nc(NC(=NCc2ccc3c(c2)OCO3)NC(=O)Nc2ccccc2)n1 the results were IL-1B inflam inh -7, VP16 counter -13%, RORgamma inh -30%, LDHA block -7, DT40 TDP1 CPT 5.2µM* and TDP1 cell noCPT 4.6µM*.
COc1ccc(C(=O)Sc2ccc(Cl)cc2)cc1OC was read as IL-1B inflam inh -84*, VP16 counter 0%, RORgamma inh inconclusive, LDHA block -9, DT40 TDP1 CPT 8.2µM* and TDP1 cell noCPT 12µM*.
For CCCn1c(C)cc(C(=O)CC#N)c1C the results were LDHA block 0.
`N#Cc1ccccc1O` gave LDHA block -1.
`COCCN(CCOC)S(=O)(=O)c1ccc(C(=O)Nc2nnc(CSC)o2)cc1` gave IL-1B inflam inh -5, VP16 counter 13µM*, RORgamma inh 5µM*, LDHA block -5, DT40 TDP1 CPT -6% and TDP1 cell noCPT 21%.
Cc1cc(C)c(C(=O)Cn2nc(C(=O)O)c3ccccc3c2=O)cc1C was read as IL-1B inflam inh 8, VP16 counter -16%, RORgamma inh 37%, LDHA block -1, DT40 TDP1 CPT -12% and TDP1 cell noCPT -20%.
For COc1ccc(CNS(=O)(=O)c2ccc3c(c2)N(C)CCS3)cc1 the results were LDHA block 6.
`O=[N+]([O-])c1cccc2c1ccc1ncccc12` gave IL-1B inflam inh -8, VP16 counter -6%, RORgamma inh 0%, LDHA block -3, DT40 TDP1 CPT -2% and TDP1 cell noCPT -18%.
CCOC(=O)N1CCN(S(=O)(=O)N2CCCC(C(=O)NCc3cc(Br)ccc3OC)C2)CC1 (stereo not drawn) was read as IL-1B inflam inh -12, LDHA block 1, DT40 TDP1 CPT 18µM* and TDP1 cell noCPT 13µM*.
`O=C(Nc1cc(-c2ccccc2)nn1C1CCS(=O)(=O)C1)c1cccs1` (stereo not drawn) gave LDHA block -1.
CN1CCN(CCCCOc2ccc(Br)cc2)CC1 was read as IL-1B inflam inh -15, VP16 counter 15%, RORgamma inh -42%, LDHA block -19, DT40 TDP1 CPT inconclusive and TDP1 cell noCPT inconclusive.
Screening Nc1nnnn1NCc1ccc(-c2ccc(Cl)cc2)o1 returned LDHA block -4.
Screening COc1ccccc1N1CCN(C(=O)c2ccc(-c3ccccc3)cc2)CC1 returned IL-1B inflam inh -14, VP16 counter 3%, RORgamma inh -9%, LDHA block -1, DT40 TDP1 CPT inconclusive and TDP1 cell noCPT 13µM*.
`CCOC(=O)C1(CCOc2ccccc2)CCN(Cc2ccc(-n3cccn3)cc2)CC1` gave IL-1B inflam inh 4, VP16 counter -6%, RORgamma inh 23%, LDHA block 2, DT40 TDP1 CPT inconclusive and TDP1 cell noCPT 16µM*.
`O=C(O)CSc1nc(-c2ccccc2)nc2c1CCCC2` gave IL-1B inflam inh 41, VP16 counter 1%, RORgamma inh 21%, LDHA block -2, DT40 TDP1 CPT -11% and TDP1 cell noCPT 19%.
O=C(CC(=O)N/N=C\c1ccccc1)NCCc1ccccc1 was read as IL-1B inflam inh -6, VP16 counter -4%, RORgamma inh 1%, LDHA block -6, DT40 TDP1 CPT -5% and TDP1 cell noCPT -1%.
Screening CCCC/C=C1/CCC(CN(C)C)C1=O (stereo not drawn) returned IL-1B inflam inh -28, LDHA block -4, DT40 TDP1 CPT 2.1µM* and TDP1 cell noCPT 2.3µM*.
CCOc1cc(C)c(S(=O)(=O)Nc2ccc(F)cc2)cc1C was read as IL-1B inflam inh -5, VP16 counter inconclusive, RORgamma inh -14%, LDHA block 8, DT40 TDP1 CPT 16µM* and TDP1 cell noCPT 16µM*.
Fc1ccc(-[n+]2nc(Nc3ccccc3)sc2-c2ccc(OCc3ccccc3)cc2)cc1 was read as IL-1B inflam inh 2, VP16 counter -15%, RORgamma inh -38%, LDHA block -4, DT40 TDP1 CPT 16µM* and TDP1 cell noCPT 23µM*.
For COc1ccc(/C(C)=N/NC(=O)c2ccccc2OCc2ccccc2)c(OC)c1 the results were IL-1B inflam inh 11, VP16 counter -9%, RORgamma inh -14%, LDHA block -8, DT40 TDP1 CPT inconclusive and TDP1 cell noCPT inconclusive.
`COc1ccc(C(=O)N[C@@H]2C(=O)Nc3c(c(C)nn3C)[C@H]2c2ccc3c(c2)OCCO3)cc1OC` gave LDHA block -4.
`CCN(CC)c1ccc(C(=O)OCC(=O)Nc2ncccn2)cc1` gave IL-1B inflam inh 1, LDHA block -5, DT40 TDP1 CPT 3% and TDP1 cell noCPT -2%.
Screening O=C(Nc1ccc2oc(-c3cccnc3)nc2c1)c1cc(Cl)ccc1Cl returned LDHA block -10.

Source: PubChem BioAssay (National Center for Advancing Translational Sciences (NCATS))
